Bioassay records deposited in PubChem by National Center for Advancing Translational Sciences (NCATS).
Sfp PPTase inh = qHTS Assay for Inhibitors of Bacillus subtilis Sfp phosphopantetheinyl transferase (PPTase); 4'-phosphopantetheinyl transferase ffp (Bacillus subtilis), Q9F4F7; Biochemical Sfp PPTase activity, qHTS; Potency, µM, actives largely listed as inhibitors; hit rate 3.5% among 310,000; AID 1490, 2009;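 note: the enzyme is Sfp with the accession as filed and its product quenches rhodamine fluorescence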
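Compounds were incubated with enzyme (final 15 nM) for 15 min at room temperature before substrate addition started the reaction. Fluorescence at 525 nm excitation, 598 nm emission was recorded immediately and after 30 minutes.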
G9a block = qHTS Assay for Inhibitors of Histone Lysine Methyltransferase G9a | Histone-lysine N-methyltransferase EHMT2 (Homo sapiens), Q96KQ7 | G9a H3K9 monomethylation, AlphaScreen, 2 h | Potency, µM (highest dose often 102 µM), most hits filed as inhibitors | hit rate 8.8% among 350,000 | AID 504332, 2011; note: nearly all actives have a fitted effect of over 75% in size
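Readings reflect AlphaScreen signal from monomethyl-H3K9 antibody detection. HMT at 20 nM; substrate b-H3K9 500 nM; cofactor SAM 20 uM; 2 h RT reaction; compounds tested as titrations in qHTS with 15 min preincubation.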
KDM4E inh = qHTS Assay for Inhibitors of Human Jumonji Domain Containing 2E (JMJD2E). AID 2147, 2009. Lysine-specific demethylase 4E (Homo sapiens), B2RXH2. JMJD2E catalytic domain, FDH-coupled NADH fluorescence (FDH is formaldehyde dehydrogenase). Potency, µM (series often up to 57.1 µM), hits mostly inhibitors. hit rate 1.6% among 230,000; active = well fitted inhibition curve with a large enough effect, not every such curve was filed as active; inconclusive = small, poorly fitted or top-dose-only effect, or another doubt; inactive = no such curve, though single readings can be large or run the other way; note: nearly all actives have a fitted effect of over 50% in size
ALDH1A1 block = qHTS Assay for Inhibitors of Aldehyde Dehydrogenase 1 (ALDH1A1); Potency, µM (doses to about 75.3 µM), most hits filed as inhibitors; hit rate 7.3% among 220,000; Aldehyde dehydrogenase 1A1 (Homo sapiens), P00352; Purified ALDH1A1, NADH fluorescence, propionaldehyde substrate; active = well fitted inhibition curve with a large enough effect, not every such curve was filed as active; inconclusive = small, poorly fitted or top-dose-only effect, or another doubt; inactive = no such curve, though single readings can be large or run the other way
Target sequence (P00352 whole entry, looked up): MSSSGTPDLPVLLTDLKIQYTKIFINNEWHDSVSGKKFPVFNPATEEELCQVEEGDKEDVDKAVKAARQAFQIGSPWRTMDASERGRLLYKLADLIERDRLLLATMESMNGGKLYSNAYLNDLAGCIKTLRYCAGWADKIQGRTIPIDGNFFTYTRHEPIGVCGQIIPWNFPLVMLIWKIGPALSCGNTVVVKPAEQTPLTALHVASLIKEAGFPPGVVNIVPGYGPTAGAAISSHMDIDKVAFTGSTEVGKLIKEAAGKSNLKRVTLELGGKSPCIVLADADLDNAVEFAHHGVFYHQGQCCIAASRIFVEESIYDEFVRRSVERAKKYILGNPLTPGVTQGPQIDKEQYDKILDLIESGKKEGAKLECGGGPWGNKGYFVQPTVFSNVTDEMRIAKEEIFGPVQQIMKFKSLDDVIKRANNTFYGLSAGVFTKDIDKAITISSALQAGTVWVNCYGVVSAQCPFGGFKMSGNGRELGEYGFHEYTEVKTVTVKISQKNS
LMNA splice mod = qHTS Assay for Modulators of Lamin A Splicing | hit rate 0.01% among 200,000 | AID 1487, 2009 | HeLa LMNA splicing GFP/RFP minigene ratio, 48 h | Potency, µM (highest dose often 46.1 µM), usual class: inhibitors; active = well fitted inhibition curve with a large enough effect in the signal ratio, with a control signal flat, not every such curve was filed as active; inconclusive = small, poorly fitted or top-dose-only effect, or effect the other way, or a change in a side signal; the % refers to the signal ratio
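Read-out is the ratio of GFP to DsRed2 object intensity, acquired by 488 nm laser-scanning cytometry on HeLa lamin A-EGFP minigene reporter cells. Compound incubation 48 hrs at 37 °C in Opti-MEM with 2% FBS; DMSO 0.5% final.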
miR-21 reporter = qHTS Assay for Modulators of miRNAs and/orActivators of miR-21. HeLa miR-21 FLuc reporter, luciferase, 48 h. Potency, µM (series often up to 38.3 µM), most hits filed as activators. 340,000 tested, under 10 active;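 note: miR-21 action dims this reporter so a rising signal means less miR-21 action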
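Using DMEM plus 10% FBS, HeLa miR-21-FLuc cells are incubated with test compounds (final up to about 40uM) for 48 hours; firefly luciferase signal is then imaged following reagent-mediated lysis.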
Of the large screens only hits and unclear results are named; the others gave an inactive call; ! = a repeat was not active. Compounds with a hit are over-represented: about 13% of the library has one in this group of screens. Unless noted, calls come from the whole dose curve; as a rule, active = well fitted curve in the direction sought with a large enough effect; inconclusive = small, poorly fitted or top-dose-only effect, or another doubt; inactive = no such curve, though single readings can be large; an effect the other way counts as inactive or inconclusive.

COc1cccc(CNC(=O)CSc2ccc(-c3ccco3)nn2)c1	Sfp PPTase inh 22µM, G9a block 28µM, KDM4E inh inconclusive, ALDH1A1 block 13µM (no result: LMNA splice mod)
COc1ccccc1-n1c(O)c(/C=C2\C=Nc3ccccc32)c(=O)[nH]c1=O	Sfp PPTase inh inconclusive (no result: G9a block, KDM4E inh, ALDH1A1 block, LMNA splice mod)
CCN(CC)C(=O)C(C(=O)c1cccc([N+](=O)[O-])c1)n1cc(Cl)ccc1=O (stereo unspecified)	ALDH1A1 block 18µM (no result: LMNA splice mod)
COc1cc2c(cc1O)C[C@H]1c3c(cc(OC)c(O)c3-2)CCN1C	KDM4E inh inconclusive, ALDH1A1 block inconclusive (no result: G9a block, LMNA splice mod, miR-21 reporter)
CCOc1cc(C2C(C#N)=C(N)Oc3c2c(=O)oc2ccccc32)ccc1OC(=O)c1cccs1 (stereo unspecified)	Sfp PPTase inh 50µM, LMNA splice mod inconclusive
C[C@H](CCC(=O)O)[C@H]1CC[C@@H]2[C@@H]3[C@@H](O)C[C@H]4C[C@@H](O)CC[C@@]4(C)[C@H]3CC[C@@]21C	none (no result: miR-21 reporter)
CCCCn1c(O)c(/C=N/NC(=O)c2ccncc2)c(=O)[nH]c1=S	KDM4E inh inconclusive (no result: ALDH1A1 block, LMNA splice mod)
Cc1ccc(C=C2C(Cl)=C(Cl)C(Cl)=C2Cl)cc1	Sfp PPTase inh inconclusive, G9a block 8.9µM (no result: ALDH1A1 block, LMNA splice mod)
CCn1c(O)c(/C=N/NC(=O)c2ccncc2)c(=O)n(CC)c1=S	Sfp PPTase inh 79µM, ALDH1A1 block inconclusive
Cc1ccc(-c2nc3ccccc3c(=O)n2-c2ccccn2)cc1	ALDH1A1 block inconclusive
COc1ccc(C(C)=O)cc1COc1ncnc2ccccc12	G9a block inconclusive, ALDH1A1 block 1.8µM
N=C1/C(=C/c2ccc(OC(=O)c3ccco3)cc2)C(=O)N=C2SC=CN12	KDM4E inh 14µM, ALDH1A1 block inconclusive
O=C(O)CP(=O)(O)c1ccc(Cl)cc1	Sfp PPTase inh inconclusive, G9a block 50µM
CCOP(=O)(OCC)C(NC(=O)c1cccc([N+](=O)[O-])c1)C(Cl)(Cl)Cl (stereo unspecified)	none (no result: ALDH1A1 block, LMNA splice mod)
CC12CCC3C(=CCc4cc(O)ccc43)C1CCC2=O (stereo unspecified)	ALDH1A1 block inconclusive (no result: LMNA splice mod, miR-21 reporter)
Cn1c(O)c(/C=N/NC(=O)c2ccncc2)c(=O)[nH]c1=S	KDM4E inh inconclusive, ALDH1A1 block inconclusive (no result: G9a block)
O=Nc1ccc(Nc2ccccc2)cc1	ALDH1A1 block 0.063µM (no result: Sfp PPTase inh, G9a block, KDM4E inh, LMNA splice mod, miR-21 reporter)
CCCN(CCC)[C@H]1CCc2c(F)ccc(O)c2C1	G9a block 50µM, LMNA splice mod inconclusive (no result: Sfp PPTase inh, miR-21 reporter)
COc1ccc(C(=O)C2CCCN(CCO)C2)c(C)c1 (stereo unspecified)	none (no result: G9a block, KDM4E inh, ALDH1A1 block, LMNA splice mod)
NC(=O)CSP(=O)(c1ccccc1)c1ccccc1	Sfp PPTase inh 16µM, G9a block 13µM
C[C@]12CC[C@H]3[C@@H](CC[C@@]45O[C@@H]4C(=O)C(C#N)C[C@]35C)[C@@H]1CC[C@@H]2O (stereo partly specified)	none (no result: KDM4E inh, ALDH1A1 block, LMNA splice mod, miR-21 reporter)
CCn1cc(C(=O)O)c(=O)c2ccc(C)nc21	G9a block 8.9µM!, KDM4E inh inconclusive, LMNA splice mod inconclusive
COc1cccc(-c2nn(Cc3ccccc3)cc2C(=O)O)c1	none (no result: KDM4E inh, ALDH1A1 block, LMNA splice mod)
CC(C)(Cl)Cl	none (no result: Sfp PPTase inh, G9a block, KDM4E inh, LMNA splice mod, miR-21 reporter)
Cn1c(O)c(/C=N/NC(=O)c2ccncc2)c(=O)n(C)c1=S	KDM4E inh 32µM (no result: ALDH1A1 block, LMNA splice mod)
CCn1cc(C(=O)NCc2ccccc2)c2ccccc21	LMNA splice mod inconclusive
O=C(Nc1ccc(Cl)cc1)O/N=C(\c1ccccc1)c1ccccn1	Sfp PPTase inh 40µM, G9a block inconclusive, KDM4E inh inconclusive
ClC(Cl)Br	none (no result: Sfp PPTase inh, G9a block, KDM4E inh, LMNA splice mod, miR-21 reporter)
COc1ccc(C(=O)C2CCCN(C3CSCCSC3)C2)c(OC)c1 (stereo unspecified)	ALDH1A1 block 14µM
CCOc1ccc(Nc2c(S(=O)(=O)c3ccc(C)cc3)cnc3ccc(F)cc23)cc1	G9a block 10µM (no result: Sfp PPTase inh, KDM4E inh, ALDH1A1 block, LMNA splice mod)
COc1ccc(-c2n(-c3ccccn3)c3ccccc3[n+]2-c2ccccn2)cc1	G9a block 3.2µM, KDM4E inh inconclusive (no result: ALDH1A1 block, LMNA splice mod)
COc1ccc(OC)c(-n2c(O)c(/C=C3\C=Nc4ccccc43)c(=O)[nH]c2=O)c1	Sfp PPTase inh 50µM (no result: KDM4E inh, ALDH1A1 block, LMNA splice mod)
